± gives the standard deviation of the averaged measurements. Whole data set: some 25,000 sequences, median “ln(normalized median fluorescence intensity)” near 8.6, cut for the highest 2% near 10. The entries come from a sample that favours the highest values as a whole.
system: PfAP2-EXP AP2 domain (GST-tagged); assay: gcPBM binding intensity (ln(normalized median fluorescence intensity)); higher = stronger DNA binding
How it was run: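 Each value is the highest Masliner-normalised natural-log median intensity across replicate spots of either orientation of a probe. The probes were primer-extended double-stranded 36-bp intergenic genomic sequences on an Agilent 4 × 180k array, alongside negative controls, exposed for 1 h to GST-tagged P. falciparum DNA-binding domains expressed in E. coli. Bound protein was picked up with Alexa488 anti-GST antibody and scanned at 488 nm.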

Question: Which “gcPBM binding intensity (ln)” value does the source give for “TTTTTTTTTTTTGATGCACACACCTGAACGAGTTAA [CACACA_site317]” here?
Answer: 8.62 ± 0.32

Question: How did the “gcPBM binding intensity (ln)” value turn out when “AAAAAAAATTAAAATAAAATATAAATATAAAATATA [GTGCAC_negctrl_site714]” was run?
Answer: 8.23 ± 0.24

Question: Which “gcPBM binding intensity (ln)” value does the source give for “GTTTGGTGGTGTTTTGGTACGTACGGGGGTGTATGT [XGTACX_site1211]” here?
Answer: 9.66 ± 0.2

Question: Which “gcPBM binding intensity (ln)” value does the source give for “ATATATATATATATATGTACACAGGACAATAATCCT [XGTACX_site6383]” here?
Answer: 10.2 ± 0.33

Question: For “TTTTATGTTCTTAATGCACACTTATAAGTATCTTAT [CACACA_site4895]”, which “gcPBM binding intensity (ln)” value is on record?
Answer: 9.07 ± 0.21

Question: Which “gcPBM binding intensity (ln)” value does the source give for “ATTTGTATATAATATATATAATTTTTTTTTTTTGTT [XGTACX_negctrl_site425]” here?
Answer: 8.2 ± 0.31

Question: “ATATAAAAAGTGTATCGTACATTTACTTATTTTATA [XGTACX_site6249]” was tested. Which “gcPBM binding intensity (ln)” value did it give?
Answer: 8.46 ± 0.3

Question: For “TTGTTTCCTTAATATTCACACACATATATATAATAT [CACACA_site8553]”, which “gcPBM binding intensity (ln)” value is on record?
Answer: 8.89 ± 0.48

Question: How did the “gcPBM binding intensity (ln)” value turn out when “AAATGGAGTTAATATTGTACATATATATATATATAT [XGTACX_site5452]” was run?
Answer: 10.3 ± 0.18

Question: “TTTCAAAAATGAGTTACACACACACGGATATAAATA [CACACA_site7116]” was tested. Which “gcPBM binding intensity (ln)” value did it give?
Answer: 8.88 ± 0.56

Question: With “ATATATATATATATATGTACATATATACATATACAT [XGTACX_site2350]” as the sequence, how does the “gcPBM binding intensity (ln)” value read?
Answer: 9.99 ± 0.43

Question: How did the “gcPBM binding intensity (ln)” value turn out when “AAATAATAAATTATAACACACATATATATATATATA [CACACA_site4045]” was run?
Answer: 10 ± 0.47

Question: Which “gcPBM binding intensity (ln)” value does the source give for “ATGAATATAATAAAGAAACACACGTATACATAATGA [CACACA_site1355]” here?
Answer: 8.8 ± 0.54

Question: Which “gcPBM binding intensity (ln)” value does the source give for “AAAGATACTTTCCTCAAACACACAAAACTATACAAC [CACACA_site1475]” here?
Answer: 8.79 ± 0.45

Question: With “TCCTTATTTCATATTTTTAAATAATACAAAAAAAAA [CACACA_negctrl_site773]” as the sequence, how does the “gcPBM binding intensity (ln)” value read?
Answer: 8.06 ± 0.38

Question: Which “gcPBM binding intensity (ln)” value does the source give for “TTTTTTTTTCGCTTTTGTACACATTTTATAGAACAG [XGTACX_site2416]” here?
Answer: 8.87 ± 0.46

Question: How did the “gcPBM binding intensity (ln)” value turn out when “TTTCTTTCTTCACATATATATATATATATATTTATA [TGCATGCA_negctrl_site341]” was run?
Answer: 8.83 ± 0.3

Question: Which “gcPBM binding intensity (ln)” value does the source give for “GATGCTAAAATTTATACACACAAAAAAAAAAAATTC [CACACA_site3284]” here?
Answer: 8.47 ± 0.46

Question: With “GTAATTTTGAGATGATGTACATATTTTTTCCTTGTC [XGTACX_site4103]” as the sequence, how does the “gcPBM binding intensity (ln)” value read?
Answer: 8.78 ± 0.47

Question: With “GAAGAAAAATAAAAAGTGCAAAAAAAGTAAAAATTT [GTGCAC_site9897]” as the sequence, how does the “gcPBM binding intensity (ln)” value read?
Answer: 8.95 ± 0.49

Question: “GACCATGTTAACAAAGCATGCATCTCTATATGTTTA [TGCATGCA_site358]” was tested. Which “gcPBM binding intensity (ln)” value did it give?
Answer: 8.87 ± 0.49

Question: For “TATAACATAGGACACACACACATACATACACAAAAA [CACACA_site5062]”, which “gcPBM binding intensity (ln)” value is on record?
Answer: 8.94 ± 0.35

Question: Which “gcPBM binding intensity (ln)” value does the source give for “ACATGTATACTTTTTACGAAAAAAAAAAAAAAAAAA [CACACA_negctrl_site1638]” here?
Answer: 8.09 ± 0.45

Question: Which “gcPBM binding intensity (ln)” value does the source give for “CATATTATATTCTGCTTACACACATATATATATATA [CACACA_site3059]” here?
Answer: 10.1 ± 0.42

Question: With “TATTTTCCATGAGGTAGTACACATTAAAAAATCGTT [XGTACX_site6887]” as the sequence, how does the “gcPBM binding intensity (ln)” value read?
Answer: 8.44 ± 0.29

Question: “TTTTTCAGAAAAGAAACACACATATAAATATTTATA [CACACA_site7170]” was tested. Which “gcPBM binding intensity (ln)” value did it give?
Answer: 8.47 ± 0.46

Question: Which “gcPBM binding intensity (ln)” value does the source give for “CATCCAAAAATATTATGTACTAAATTTGGATGTATT [XGTACX_site3954]” here?
Answer: 8.48 ± 0.47

Question: “AAAAAAAAAAAAAACACACACATATAATATATTTAA [CACACA_site1337]” was tested. Which “gcPBM binding intensity (ln)” value did it give?
Answer: 8.35 ± 0.38

Question: For “ATATATATATATATGTGTACATATAAGATAGAAGAA [XGTACX_site3198]”, which “gcPBM binding intensity (ln)” value is on record?
Answer: 10.2 ± 0.35

Question: How did the “gcPBM binding intensity (ln)” value turn out when “TTTAATATGAATTTATGTACATATATATATATATAT [XGTACX_site6337]” was run?
Answer: 10.2 ± 0.35

Question: “AATAAATTACTATGTACACACATAAGAGTATAAATA [CACACA_site6940]” was tested. Which “gcPBM binding intensity (ln)” value did it give?
Answer: 8.56 ± 0.32

Question: For “TTTTTTTTTTTTTACACACCCAAATCACATACATAT [CACACA_site6089]”, which “gcPBM binding intensity (ln)” value is on record?
Answer: 8.59 ± 0.44

Question: Which “gcPBM binding intensity (ln)” value does the source give for “TATCATTTTGTATATAGTACATATATAAAATCGTTA [XGTACX_site3875]” here?
Answer: 8.35 ± 0.29

Question: How did the “gcPBM binding intensity (ln)” value turn out when “ATTATATTTCAATTATGTACATATAAAATGAATAAA [XGTACX_site4204]” was run?
Answer: 8.43 ± 0.38

Question: Which “gcPBM binding intensity (ln)” value does the source give for “GATATAAACGTATATGTACATATATATATATATATA [GTGCAC_negctrl_site186]” here?
Answer: 10.2 ± 0.41

Question: With “AAAAAAAAAAAAAATACACACATATATAAATAAATA [CACACA_site6459]” as the sequence, how does the “gcPBM binding intensity (ln)” value read?
Answer: 8.31 ± 0.45

Question: For “TAATCATAAAAAAATACACACATATATAATATATAT [CACACA_site1983]”, which “gcPBM binding intensity (ln)” value is on record?
Answer: 8.51 ± 0.3

Question: “TAAACATAAATATACACACAAACATATATGTATTTT [CACACA_site1214]” was tested. Which “gcPBM binding intensity (ln)” value did it give?
Answer: 8.51 ± 0.32

Question: “ACATGAATTTATATGTGTACTAACTATATTCTTAAA [XGTACX_site5966]” was tested. Which “gcPBM binding intensity (ln)” value did it give?
Answer: 8.27 ± 0.25

Question: “ATTTCCCCTTTTTATTGTACATTTTTATTTGTTACT [XGTACX_site4845]” was tested. Which “gcPBM binding intensity (ln)” value did it give?
Answer: 9.14 ± 0.64

Question: “ATAATATATATATATAGTACATATATATAATATTCT [XGTACX_site2445]” was tested. Which “gcPBM binding intensity (ln)” value did it give?
Answer: 8.2 ± 0.24

Question: For “TATATATATATATATACACACATATATATATTTTTC [CACACA_site3983]”, which “gcPBM binding intensity (ln)” value is on record?
Answer: 10.2 ± 0.26

Question: With “TTATATACATAAAAATGTACTTTTTATAAAATATAT [XGTACX_site8281]” as the sequence, how does the “gcPBM binding intensity (ln)” value read?
Answer: 8.21 ± 0.18

Question: With “TCTTATTCAAACGTAAAACGAAGAAGAAAAAAAAAA [CACACA_negctrl_site149]” as the sequence, how does the “gcPBM binding intensity (ln)” value read?
Answer: 8.49 ± 0.41

Question: Which “gcPBM binding intensity (ln)” value does the source give for “TGATAATTTCATTTTGCATGTGACAATACAAGATGT [TGCATGCA_site203]” here?
Answer: 8.59 ± 0.18

Question: For “TTCTTTGTTTTTTTTTTTTTTTTAAAAGATAATATT [XGTACX_negctrl_site381]”, which “gcPBM binding intensity (ln)” value is on record?
Answer: 8.43 ± 0.25

Question: “AAATTAATATATAAAAGTACCCATATATTTAATATA [XGTACX_site3551]” was tested. Which “gcPBM binding intensity (ln)” value did it give?
Answer: 8.21 ± 0.39

Question: For “ATATTGGAGCACAACACACACAAGTATATATATGGA [CACACA_site1546]”, which “gcPBM binding intensity (ln)” value is on record?
Answer: 8.8 ± 0.47

Question: How did the “gcPBM binding intensity (ln)” value turn out when “AAAATACAATTTCTAGCACACAAAATATTATTATAA [CACACA_site9056]” was run?
Answer: 8.34 ± 0.37

Question: Which “gcPBM binding intensity (ln)” value does the source give for “CTAAAGTAAATTTAAGCACACACAACGAATTTTTAT [CACACA_site8599]” here?
Answer: 8.65 ± 0.45

Question: “AAAATTAATAAATAAACACACATATTTATATTTATA [CACACA_site7266]” was tested. Which “gcPBM binding intensity (ln)” value did it give?
Answer: 8.03 ± 0.41

Question: Which “gcPBM binding intensity (ln)” value does the source give for “TATCTGTAAATGGACACACACATATATATATATATA [CACACA_site5926]” here?
Answer: 10.2 ± 0.2

Question: “ATAAATAAATAAGTACATATATATATGTATATATAT [TGCATGCA_negctrl_site223]” was tested. Which “gcPBM binding intensity (ln)” value did it give?
Answer: 8.775 ± 0.021

Question: For “ATATATATATATATATGTACATAATTAATAATTAGA [XGTACX_site5672]”, which “gcPBM binding intensity (ln)” value is on record?
Answer: 10.3 ± 0.25

Question: With “TTTGAAATGATATATAAACACACATATATATATATA [CACACA_site9170]” as the sequence, how does the “gcPBM binding intensity (ln)” value read?
Answer: 10.3 ± 0.4

Question: For “AATAACCACGGACACACACACATATATATATATATA [CACACA_site5873]”, which “gcPBM binding intensity (ln)” value is on record?
Answer: 10.2 ± 0.46

Question: With “TTATACTATTTTTATACATGCATTTCTATATATTTT [TGCATGCA_site316]” as the sequence, how does the “gcPBM binding intensity (ln)” value read?
Answer: 9.3 ± 0.28

Source: the supplement of paper PMC11417369
